# Counter-ions that a name gives are not always drawn.
# Tested on: PBMC-derived induced microglia-like cells (piMGLC)
# Experiment: synaptosome phagocytic index relative to DMSO control (fraction of DMSO); higher = more phagocytosis
# Conditions: concentration: 10 uM (2 uM for compounds listed in Table S2); pretreatment time: 24 h; assay time: 3 h
row,Structure (SMILES),synaptosome phagocytic index
1,CCN(CC)CC(=O)Nc1c(C)cccc1C [Lidocaine_(hydrochloride)],0.925
2,CN(C/C=C/C#CC(C)(C)C)Cc1cccc2ccccc12 [Terbinafine],0.502
3,CNCCC=C1c2ccccc2CCc2ccccc21 [Nortriptyline_(hydrochloride)],0.487
4,CC12CC3CC(C)(C1)CC(N)(C3)C2 [Memantine_(hydrochloride)],0.724
5,CC(C)(C)c1cnc(CSc2cnc(NC(=O)C3CCNCC3)s2)o1,0.572
6,CO[C@H]1C(=O)[C@]2(C)[C@@H](OC)C[C@H]3OC[C@@]3(OC(C)=O)[C@H]2[C@H](OC(=O)c2ccccc2)[C@]2(O)C[C@H](OC(=O)[C@H](O)[C@@H](NC(=O)OC(C)(C)C)c3ccccc3)C(C)=C1C2(C)C [Cabazitaxel],0.833
7,C[C@H]1COc2c(N3CCN(C)CC3)c(F)cc3c(=O)c(C(=O)O)cn1c23 [Levofloxacin],1.16
8,Nc1nc2[nH]cc(CCc3ccc(C(=O)N[C@@H](CCC(=O)O)C(=O)O)cc3)c2c(=O)[nH]1 [Pemetrexed_(disodium_hemipenta_hydrate)],1.03
9,Clc1cccc(CN=C2Nc3ccccc3NC23CCNCC3)c1 [Liproxstatin-1],1.31
10,CCCN(CCc1cccs1)[C@H]1CCc2c(O)cccc2C1 [Rotigotine],0.995
11,NC(=O)N1c2ccccc2C=Cc2ccccc21 [Carbamazepine],0.865
12,CN(C)C(=O)c1cc2cnc(Nc3ccc(N4CCNCC4)cn3)nc2n1C1CCCC1 [Ribociclib_hydrochloride],0.332
13,Oc1c(I)cc(Cl)c2cccnc12 [Clioquinol],0.393
14,Cc1cc(=O)n(-c2ccccc2)n1C [Antipyrine],0.601
15,C[C@@H]1O[C@@H]1P(=O)(O)O [Fosfomycin_(calcium)],0.946
16,Nc1nc(Cl)nc2c1ncn2[C@H]1C[C@H](O)[C@@H](CO)O1 [Cladribine],1.1
17,CC(C)c1nc(CN(C)C(=O)N[C@H](C(=O)N[C@@H](Cc2ccccc2)C[C@H](O)[C@H](Cc2ccccc2)NC(=O)OCc2cncs2)C(C)C)cs1 [Ritonavir],0.742
18,O=C(CCCN1CCC(O)(c2ccc(Cl)cc2)CC1)c1ccc(F)cc1 [Haloperidol],1.05
19,CC1CCN(CC[C@H]2CCCN2S(=O)(=O)c2cccc(O)c2)CC1,0.817

row,Structure (SMILES),synaptosome phagocytic index
1,CN(C)CCOC(C)(c1ccccc1)c1ccccn1 (configuration not stated) [Doxylamine_(succinate)],0.833
2,C[C@]12CCCN1CC1=NNC(=O)c3cc(F)cc4[nH]c2c1c34 [Pamiparib],0.861
3,C[C@H](c1ccc(F)cc1CCCC(=O)O)N(c1cc(F)ccc1F)S(=O)(=O)c1ccc(Cl)cc1,0.385
4,CNCCC(Oc1ccc(C(F)(F)F)cc1)c1ccccc1 (configuration not stated) [Fluoxetine_(hydrochloride)],0.69
5,CC(=O)Nc1ccc(C(=O)Nc2cc(-c3cccs3)ccc2N)cc1,0.416
6,O=C(NC1CCCCC1)N(Cc1ccccc1)CC1CCNCC1,0.882
7,CN/C(=N\CCSCc1nc[nH]c1C)NC#N [Cimetidine],1.07
8,CS(=O)(=O)c1ccc(C2=C(c3ccccc3)C(=O)OC2)cc1 [Rofecoxib],1.08
9,CCC1(C)CC(=O)NC1=O (configuration not stated) [Ethosuximide],0.869
10,CC#Cc1cncc(-c2ccc3c(c2)[C@@]2(N=C(C)C(N)=N2)[C@]2(CC[C@H](OC)CC2)C3)c1 [Lanabecestat],1.03
11,OC(CN1CCN(c2cccc(Cl)c2)CC1)C(c1ccccc1)c1ccccc1 (configuration not stated),1.01
12,O=C(O)c1ccccc1O [Salicylic_acid],0.557
13,COc1ccc(C[C@@H]2c3cc(OC)c(OC)cc3CC[N@+]2(C)CCC(=O)OCCCCCOC(=O)CC[N@@+]2(C)CCc3cc(OC)c(OC)cc3[C@H]2Cc2ccc(OC)c(OC)c2)cc1OC [Cisatracurium_(besylate)],0.726
14,CNCC[C@@H](Oc1ccccc1C)c1ccccc1 [Atomoxetine_(hydrochloride)],1.16
15,COCc1ccc(-c2ccc(N(C[C@@H](N)[C@@H](C)OC)C(=O)[C@@H]3C[C@H]3c3ccccn3)cc2)cc1,0.794
16,C#CCN[C@@H]1CCc2ccccc21 [Rasagiline_(mesylate)],0.965
17,CCc1c(C)[nH]c2c1C(=O)C(CN1CCOCC1)CC2 (configuration not stated) [Molindone_(hydrochloride)],0.64
18,N#Cc1ccc(COC[C@H]2O[C@@H](n3c(NCc4ccc(Cl)c(Cl)c4)nc4c(N)ncnc43)[C@H](O)[C@@H]2O)cc1,0.479
